Laboratory results from the supplement of paper PMC10127200.
Structures can show the parent of a compound that is named as a salt.

Assays:
Assay in all cases: Euclidean distance of Cell Painting phenotypic profile (signed KS, 77 features) to DMSO centroid (dimensionless distance); 5 or 10 uM (library dependent); higher = stronger phenotypic change vs DMSO (phenoactivity)
Details in all cases: 48 h
[1] = tested on: 786-O
In short: (§1)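 Stained cells were imaged confocally at 20X with 9 fields per well, after 48 h of exposure to library compounds at 10 or 5 uM (set by library; 0.1% DMSO final). The cells were five cancer lines and a healthy fibroblast line. From the images, Harmony extracted 77 features, each expressed as a signed Kolmogorov-Smirnov statistic relative to same-plate vehicle wells. Phenoactivity is measured as Euclidean distance to the median vehicle profile, using plate-position-corrected, correlation-weighted profiles averaged across replicates at the top dose.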

[2] = tested on: A549
In short: as §1

[3] = tested on: DU145
In short: as §1

[4] = tested on: FB
In short: as §1

[5] = tested on: HEPG2
In short: as §1

[6] = tested on: OVCAR4
In short: as §1

SMILES | Euclidean distance [1] | Euclidean distance [2] | Euclidean distance [3] | Euclidean distance [4] | Euclidean distance [5] | Euclidean distance [6]
CC(=O)N1CCN(c2ccc(OCC3COC(Cn4ccnc4)(c4ccc(Cl)cc4Cl)O3)cc2)CC1 (configuration not stated) [Ketoconazole] | 1.55 | 0.896 | 2.29 | 0.789 | 0.391 | 0.644
CCC(=O)OCC(=O)[C@@]1(OC(=O)CC)[C@@H](C)C[C@H]2[C@@H]3CCC4=CC(=O)C=C[C@]4(C)[C@@]3(Cl)[C@@H](O)C[C@@]21C [Beclomethasone dipropionate] | 1.09 | 2.14 | 2.46 | 1.95 | 0.575 | 1.8
N=C(N)N/N=C/c1c(Cl)cccc1Cl [Guanabenz Acetate] | 1.25 | 1.29 | 1.12 | 0.609 | 0.842 | 1.77
Cc1ccc2c(=O)c3cccc(CC(=O)O)c3oc2c1C [DMXAA (Vadimezan)] | 2.33 | 0.921 | 1.14 | 1.4 |  | 1.04
CC(C)[C@H](O)C(=O)N[C@@H](C)C(=O)N[C@@H]1C(=O)N(C)CCc2ccccc21 | 1.12 | 1.34 | 1.12 | 1.22 |  | 1.03
CCc1c(C(=O)NCCc2ccc(N3CCCCC3)cc2)[nH]c2ccc(Cl)cc12 | 1.69 | 1.48 | 1.01 | 1.21 |  | 1.47
Nc1nc(F)nc2c1ncn2[C@@H]1O[C@H](COP(=O)(O)O)[C@@H](O)[C@@H]1O [Fludarabine Phosphate] | 2.13 | 2.48 | 1.94 | 3.2 | 1.57 | 2.98
NC(=O)Nc1cc(-c2cccc(F)c2)sc1C(=O)N[C@H]1CCCNC1 | 3.38 | 3.15 | 3.87 | 3.82 |  | 4.24
CN(C)Cc1cccc(N=C(c2ccccc2)c2c(O)[nH]c3cc(C(=O)N(C)C)ccc23)c1 | 0.777 | 0.99 | 1.08 | 3.16 |  | 1.3
COc1ccc(S(=O)(=O)N(C(C)=O)c2ccccc2/C=C/c2cc[n+]([O-])cc2)cc1 | 2.93 | 2.94 | 4.01 | 2.75 | 3.08 | 2.97
CCOC(=O)C1=C[C@]2(CC)CCCN3CCc4c(n1c1ccccc41)[C@@H]32 [Vinpocetine] | 1.12 | 0.68 | 0.699 | 0.994 | 0.98 | 1.81
O=C(NOCC(O)CO)c1cc(Br)c(F)c(F)c1Nc1ccc(I)cc1F (configuration not stated) | 1.97 | 2.76 | 1.78 | 2.89 |  | 1.17
CC(C)C[C@@H](C(=O)N[C@H](C(=O)OC1CCCC1)c1ccccc1)[C@H](O)C(=O)NO [Tosedostat (CHR2797)] | 0.679 | 1.35 | 0.893 | 1.15 |  | 1.27
O=C(O)Cc1ccccc1Nc1c(Cl)cccc1Cl [Diclofenac Sodium] | 1.2 | 0.988 | 0.729 | 1.14 | 0.995 | 0.677
Cc1ccc(-n2nc(C(C)(C)C)cc2NC(=O)Nc2ccc(OCCN3CCOCC3)c3ccccc23)cc1 [BIRB 796 (Doramapimod)] | 1.54 | 0.959 | 1.2 | 1.38 |  | 1.21
O=C(Cc1cccc(OC(F)(F)F)c1)Nc1ccc(CCCCc2nnc(NC(=O)Cc3ccccn3)s2)nn1 | 2.27 | 2.41 | 1.99 | 3.38 | 2.75 | 2.28
CN1CCC(COc2cnc(-c3cccc(Cn4nc(-c5cccc(C#N)c5)ccc4=O)c3)nc2)CC1 | 1.74 | 3.89 | 2.96 | 2.46 | 1.76 | 1.52
N[C@@H]1CCCCN(c2c(F)cc3c(=O)c(C(=O)O)cn(C4CC4)c3c2Cl)C1 [Besifloxacin HCl] | 0.849 | 1.19 | 0.808 | 0.781 | 0.864 | 0.585
N=c1ccn2c(n1)O[C@H]1[C@H](O)[C@@H](CO)O[C@H]12 [Cyclocytidine HCl] | 3.43 | 2.7 | 2.45 | 3.66 |  | 4.57
COCCOc1ccc2c(c1)ncn2-c1ccc2cccc(N3CCC(N)CC3)c2n1 | 2.57 | 3.24 | 3.51 | 3.61 |  | 3.88
CC(C)(C)NC(=O)N[C@H](C(=O)N1C[C@H]2[C@@H]([C@H]1C(=O)NC(CC1CCC1)C(=O)C(N)=O)C2(C)C)C(C)(C)C (some centres not stated) [Boceprevir] | 1.48 | 0.973 | 1.59 | 1.13 | 0.545 | 1.45
C=CCn1c(=O)c2cnc(Nc3ccc(N4CCN(C)CC4)cc3)nc2n1-c1cccc(C(C)(C)O)n1 | 3.28 | 2.56 | 2.52 | 3.63 |  | 3.95
Clc1ccc(C2(c3ccc(-c4cn[nH]c4)cc3)CCNCC2)cc1 | 2.95 | 3.29 | 3.8 | 4.67 |  | 3.48
Cc1cc(NC(=O)Nc2ccc(N(C)C)cc2)c2cc(F)cc(F)c2n1 | 0.716 | 1.16 | 0.704 | 0.943 |  | 0.985
NC(=O)c1ncn([C@@H]2O[C@H](CO)[C@@H](O)[C@H]2O)c1N [Acadesine] | 1 | 1.3 | 0.856 | 1.35 |  | 0.909
CCCNC(=O)Nc1ccc(Oc2ncnc3cc(OC)c(OC)cc23)cc1Cl | 0.633 | 0.789 | 0.916 | 2.36 |  | 1.05
CCOC(=O)[C@H](CCc1ccccc1)N[C@H]1CCCN2CCC[C@@H](C(=O)O)N2C1=O [Cilazapril Monohydrate] | 1.14 | 1.31 | 0.828 | 1.03 |  | 1.38

SMILES | Euclidean distance [1] | Euclidean distance [2] | Euclidean distance [3] | Euclidean distance [4] | Euclidean distance [5] | Euclidean distance [6]
C[C@@]1(c2cc(-c3cncnc3)c(F)cc2F)CCSC(N)=N1 | 2.11 | 1.07 | 1.06 | 1.09 |  | 0.965
CC(C)c1cnn2c(NCc3ccccc3)cc(NCCCCCCN)nc12 | 0.657 | 0.869 | 0.933 | 0.961 |  | 1.08
OCCOCCN1CCN(C(c2ccccc2)c2ccc(Cl)cc2)CC1 (configuration not stated) [Hydroxyzine 2HCl] | 1.32 | 0.879 | 1.07 | 0.804 | 1.04 | 1.17
CNC(=O)CN(CCN(CCN(CC(=O)[O-])CC(=O)NC)CC(=O)[O-])CC(=O)[O-].[Gd+3] [Gadodiamide] | 0.953 | 1.55 | 1.5 | 0.962 |  | 1.1
CCCCCCCCCCCCc1ccc(S(=O)(=O)Nc2nncs2)cc1 | 1.69 | 1.57 | 0.932 | 1.16 |  | 1.51
NCCCCCC(=O)O | 0.84 | 1.89 | 2.26 | 1.67 |  | 1.43
Nc1cccc(-c2cc3c(Oc4cccc(O)c4)ncnc3[nH]2)c1 | 1.73 | 3.48 | 1.62 | 2.71 |  | 3.29
NS(=O)(=O)c1cc2c(cc1Cl)NCNS2(=O)=O [Hydrochlorothiazide] | 1.82 | 1.08 | 1.44 | 1.02 |  | 0.927
COc1cc(Nc2nc3ccccc3nc2NS(=O)(=O)c2ccc(NC(=O)c3ccc(C)c(OC)c3)cc2)cc(OC)c1 | 0.677 | 1.26 | 1.17 | 0.743 |  | 1.07
c1ccc(C2CN3CCSC3=N2)cc1 (single isomer, unassigned; (-)) [(-)-Tetramisole] | 1.24 | 1.23 | 0.518 | 0.965 |  | 2.19
C[C@@H]1CN(CC(=O)Nc2ccc3c(c2)Cc2cccc(-c4cc(=O)cc(N5CCOCC5)o4)c2S3)C[C@H](C)O1 | 1.16 | 1.25 | 1.41 | 1.37 |  | 2.14
CCN(CC)CCOC(=O)C(c1ccccc1)c1ccccc1 [Adiphenine HCl] | 1.67 | 0.625 | 0.633 | 1.43 |  | 0.992
CCCCOc1c(C(=O)c2c(F)cc(C)cc2F)c[nH]c2nncc1-2 | 1.55 | 2.16 | 1.61 | 1.37 |  | 2.1
O=S(=O)(NCCNC/C=C/c1ccc(Br)cc1)c1cccc2cnccc12 | 2.02 | 1.32 | 2.19 | 1.3 |  | 1.89
C=CCc1cc(OC)c(O)c(C(=O)NCCO)c1 [Alibendol] | 2.26 | 0.655 | 0.743 | 0.938 |  | 0.912
CN(C)Cc1cccc(N/C(=C2\C(=O)Nc3cc(C(N)=O)ccc32)c2ccccc2)c1 | 1.11 | 1.06 | 1.33 | 2.56 |  | 1.22
CN1c2ccccc2C(=O)N2CCc3c([nH]c4ccccc34)C21 (stereo in doubt) [Evodiamine] | 2.67 | 2.85 |  | 1.59 | 2.03 | 1.81
CC1=C(/C=C/C(C)=C/C=C/C(C)=C/C(=O)O)C(C)(C)CCC1 [Tretinoin] | 1.24 | 1.29 |  | 2.68 | 1.21 | 1.18
CN1CC[C@H](c2c(O)cc(O)c3c(=O)cc(-c4ccccc4Cl)oc23)[C@H](O)C1 [Flavopiridol (Alvocidib)] | 3.09 | 3.07 |  | 3.22 | 2.66 | 3.72
C(=C\c1ccccc1)/CN1CCN(C(c2ccccc2)c2ccccc2)CC1 [Cinnarizine] | 0.758 | 1.16 |  | 1.01 | 0.713 | 1.63
CC1(C)[C@@H](O[C@H]2O[C@H](C(=O)O)[C@@H](O)[C@H](O)[C@H]2O[C@@H]2O[C@H](C(=O)O)[C@@H](O)[C@H](O)[C@H]2O)CC[C@]2(C)[C@H]3C(=O)C=C4[C@@H]5C[C@@](C)(C(=O)O)CC[C@]5(C)CC[C@@]4(C)[C@]3(C)CC[C@@H]12 [Glycyrrhizin (Glycyrrhizic Acid)] | 1.52 | 0.67 |  | 1.38 | 0.607 | 1.47
C=C(C)[C@@H]1CC=C(CO)CC1 [Perillyl alcohol] | 0.887 | 0.815 |  | 0.953 | 1.09 | 1.74
CCc1nc(N)nc(N)c1-c1ccc(Cl)cc1 [Pyrimethamine] | 1.19 | 3.4 |  | 0.96 | 1.83 | 2.25
CC(C)C[C@H](NC(=O)[C@@H](O)[C@H](N)Cc1ccccc1)C(=O)O [Bestatin] | 1.08 | 0.773 |  | 1.11 | 0.637 | 1.09
CCCCCCCCCC(=O)N[C@@H](Cc1c[nH]c2ccccc12)C(=O)N[C@H](CC(N)=O)C(=O)N[C@@H](CC(=O)O)C(=O)N[C@@H]1C(=O)NCC(=O)N[C@@H](CCCN)C(=O)N[C@@H](CC(=O)O)C(=O)N[C@H](C)C(=O)N[C@@H](CC(=O)O)C(=O)NCC(=O)N[C@H](CO)C(=O)N[C@@H]([C@H](C)CC(=O)O)C(=O)N[C@@H](CC(=O)c2ccccc2N)C(=O)O[C@@H]1C [Daptomycin] | 1.06 | 0.544 |  | 0.795 | 0.461 | 1.14
COc1cc2ccc(=O)oc2cc1O [Scopoletin] | 1.25 | 0.713 |  | 0.934 | 0.82 | 1.3
